# Reference: the supplement of paper PMC10849652
# The full data set covers some 8,800 targets. This sample favours those with a hit. About 0.5% of all pairs of compound and target were hits. Unmarked numbers belong to inactive results.
# Compound: CC(C)(C)Cn1c(N)nc2ccc(-c3[nH]c(C(C)(C)C)nc3-c3ccc(F)cc3)nc21 [ralimetinib]
# Assay: log2 fold change, soluble protein after heating vs DMSO (PISA); higher = thermal stabilisation; K562 lysate, 10 uM; active = over 0.2 and 3.5 SD of the protein, either way, in both replicates (recomputed)
# Method in brief: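 Dounce homogenisation of K562 pellets in PBS pH 7.4 with 1 mM MgCl2 produced a crude extract, used at 1 mg/mL protein. Exposure to 10 μM compound lasted 30 min, and aliquots were then heated for 3 min across 48°C-58°C, pooled and brought to 0.5% NP-40 at 4°C. The supernatant after 21,000xg for 90 min was quantified by TMTpro 16plex LC-MS/MS with channel sums equalised. Duplicate values are given as log-two fold change in thermal stability relative to solvent controls.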
# Chain of UniProt Q9P1Q0 (Q9P1Q0 whole entry, looked up): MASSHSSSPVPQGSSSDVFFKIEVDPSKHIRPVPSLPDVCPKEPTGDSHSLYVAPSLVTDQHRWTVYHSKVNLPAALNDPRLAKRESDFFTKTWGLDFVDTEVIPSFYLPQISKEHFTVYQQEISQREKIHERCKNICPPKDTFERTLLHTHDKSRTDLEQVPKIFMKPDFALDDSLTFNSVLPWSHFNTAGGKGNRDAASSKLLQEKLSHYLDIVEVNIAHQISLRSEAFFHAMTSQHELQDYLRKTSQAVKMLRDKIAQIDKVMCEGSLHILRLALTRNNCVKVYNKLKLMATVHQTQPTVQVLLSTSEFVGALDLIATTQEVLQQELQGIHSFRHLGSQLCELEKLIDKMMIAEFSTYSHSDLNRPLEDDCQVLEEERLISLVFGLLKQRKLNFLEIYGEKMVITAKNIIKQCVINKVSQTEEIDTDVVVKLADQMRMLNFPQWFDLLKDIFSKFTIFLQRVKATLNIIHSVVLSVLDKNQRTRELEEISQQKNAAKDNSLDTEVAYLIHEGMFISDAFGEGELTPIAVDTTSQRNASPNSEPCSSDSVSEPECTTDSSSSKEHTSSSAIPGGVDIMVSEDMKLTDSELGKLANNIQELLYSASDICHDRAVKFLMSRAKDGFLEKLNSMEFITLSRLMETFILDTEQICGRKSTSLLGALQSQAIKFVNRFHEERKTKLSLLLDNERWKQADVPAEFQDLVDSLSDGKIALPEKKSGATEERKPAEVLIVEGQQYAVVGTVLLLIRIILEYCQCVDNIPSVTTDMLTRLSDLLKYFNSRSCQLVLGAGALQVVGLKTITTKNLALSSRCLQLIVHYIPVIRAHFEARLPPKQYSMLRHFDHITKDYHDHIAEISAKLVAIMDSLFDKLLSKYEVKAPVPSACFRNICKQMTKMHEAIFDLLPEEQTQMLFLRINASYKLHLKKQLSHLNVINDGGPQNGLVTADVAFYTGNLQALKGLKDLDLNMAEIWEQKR
# Chain of UniProt O43149 (O43149 whole entry, looked up): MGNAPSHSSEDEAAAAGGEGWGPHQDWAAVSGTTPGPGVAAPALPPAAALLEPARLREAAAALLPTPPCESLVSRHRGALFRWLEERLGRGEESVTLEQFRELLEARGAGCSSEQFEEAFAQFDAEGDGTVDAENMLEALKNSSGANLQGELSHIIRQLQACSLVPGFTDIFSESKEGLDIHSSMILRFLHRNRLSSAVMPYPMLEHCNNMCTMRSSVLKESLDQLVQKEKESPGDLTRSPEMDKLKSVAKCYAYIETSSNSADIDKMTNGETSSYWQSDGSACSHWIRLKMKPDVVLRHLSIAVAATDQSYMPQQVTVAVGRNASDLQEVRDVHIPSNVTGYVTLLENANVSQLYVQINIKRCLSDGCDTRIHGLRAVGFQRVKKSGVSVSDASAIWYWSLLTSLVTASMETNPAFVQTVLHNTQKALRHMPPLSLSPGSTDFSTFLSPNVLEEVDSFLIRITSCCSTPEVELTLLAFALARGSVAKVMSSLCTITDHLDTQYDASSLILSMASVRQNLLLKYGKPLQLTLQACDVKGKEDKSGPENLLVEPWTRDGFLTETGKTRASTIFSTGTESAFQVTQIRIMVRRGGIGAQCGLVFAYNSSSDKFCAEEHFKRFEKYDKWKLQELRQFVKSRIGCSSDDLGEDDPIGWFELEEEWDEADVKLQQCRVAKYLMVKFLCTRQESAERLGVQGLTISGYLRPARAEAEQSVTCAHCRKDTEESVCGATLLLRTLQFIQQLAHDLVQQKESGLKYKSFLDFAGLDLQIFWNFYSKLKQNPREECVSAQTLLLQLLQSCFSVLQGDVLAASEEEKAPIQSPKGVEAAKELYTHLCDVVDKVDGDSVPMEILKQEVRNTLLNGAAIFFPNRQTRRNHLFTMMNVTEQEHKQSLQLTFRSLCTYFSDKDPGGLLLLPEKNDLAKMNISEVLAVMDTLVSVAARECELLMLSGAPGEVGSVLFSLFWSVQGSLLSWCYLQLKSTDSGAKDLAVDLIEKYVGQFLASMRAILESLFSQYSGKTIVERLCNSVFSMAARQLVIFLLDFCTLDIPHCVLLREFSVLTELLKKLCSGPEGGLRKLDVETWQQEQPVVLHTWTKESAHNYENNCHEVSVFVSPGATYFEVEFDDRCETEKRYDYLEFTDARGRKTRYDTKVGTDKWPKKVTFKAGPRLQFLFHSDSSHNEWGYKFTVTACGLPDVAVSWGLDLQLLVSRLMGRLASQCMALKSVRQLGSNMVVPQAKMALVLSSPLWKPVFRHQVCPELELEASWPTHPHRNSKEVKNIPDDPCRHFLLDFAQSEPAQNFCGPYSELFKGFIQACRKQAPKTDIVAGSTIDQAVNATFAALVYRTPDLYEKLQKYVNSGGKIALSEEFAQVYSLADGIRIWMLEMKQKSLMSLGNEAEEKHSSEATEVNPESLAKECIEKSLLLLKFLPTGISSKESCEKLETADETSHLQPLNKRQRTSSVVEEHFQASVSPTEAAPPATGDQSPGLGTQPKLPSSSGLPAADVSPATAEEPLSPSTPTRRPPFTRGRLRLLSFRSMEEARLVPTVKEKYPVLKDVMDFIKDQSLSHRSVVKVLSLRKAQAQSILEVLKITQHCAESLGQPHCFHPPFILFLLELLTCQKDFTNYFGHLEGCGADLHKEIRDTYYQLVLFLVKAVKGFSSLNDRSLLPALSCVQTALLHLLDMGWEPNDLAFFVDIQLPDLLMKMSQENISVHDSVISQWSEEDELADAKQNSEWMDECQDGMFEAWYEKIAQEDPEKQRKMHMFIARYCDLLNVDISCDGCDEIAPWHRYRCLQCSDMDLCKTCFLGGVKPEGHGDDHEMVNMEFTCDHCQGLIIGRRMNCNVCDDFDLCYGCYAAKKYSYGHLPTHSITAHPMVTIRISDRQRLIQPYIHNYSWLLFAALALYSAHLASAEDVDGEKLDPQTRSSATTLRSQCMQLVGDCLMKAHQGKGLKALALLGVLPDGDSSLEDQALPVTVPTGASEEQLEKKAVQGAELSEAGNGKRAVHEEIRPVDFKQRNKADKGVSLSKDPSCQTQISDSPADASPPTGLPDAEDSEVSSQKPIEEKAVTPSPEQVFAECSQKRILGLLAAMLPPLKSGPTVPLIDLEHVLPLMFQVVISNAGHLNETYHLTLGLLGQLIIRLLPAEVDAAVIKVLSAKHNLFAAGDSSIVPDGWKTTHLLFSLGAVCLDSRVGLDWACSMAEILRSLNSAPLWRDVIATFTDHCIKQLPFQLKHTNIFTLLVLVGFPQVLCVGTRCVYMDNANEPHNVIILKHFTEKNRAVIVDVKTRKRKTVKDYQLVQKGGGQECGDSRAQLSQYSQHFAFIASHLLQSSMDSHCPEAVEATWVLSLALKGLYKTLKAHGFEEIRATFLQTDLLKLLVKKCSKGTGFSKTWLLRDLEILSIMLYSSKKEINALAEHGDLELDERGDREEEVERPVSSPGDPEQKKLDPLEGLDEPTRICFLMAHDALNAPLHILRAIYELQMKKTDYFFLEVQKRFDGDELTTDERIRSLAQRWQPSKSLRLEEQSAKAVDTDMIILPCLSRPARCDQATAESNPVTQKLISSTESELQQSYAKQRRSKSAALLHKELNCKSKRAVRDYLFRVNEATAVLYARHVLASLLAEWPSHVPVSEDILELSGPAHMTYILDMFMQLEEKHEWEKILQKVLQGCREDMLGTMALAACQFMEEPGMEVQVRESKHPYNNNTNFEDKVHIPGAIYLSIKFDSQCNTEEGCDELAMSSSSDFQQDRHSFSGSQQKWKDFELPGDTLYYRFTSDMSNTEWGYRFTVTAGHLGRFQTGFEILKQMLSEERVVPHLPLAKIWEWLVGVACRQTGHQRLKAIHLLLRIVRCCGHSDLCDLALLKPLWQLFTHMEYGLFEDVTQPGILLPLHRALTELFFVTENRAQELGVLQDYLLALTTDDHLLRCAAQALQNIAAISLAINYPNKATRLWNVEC
# Chain of UniProt O43592 (O43592 whole entry, looked up): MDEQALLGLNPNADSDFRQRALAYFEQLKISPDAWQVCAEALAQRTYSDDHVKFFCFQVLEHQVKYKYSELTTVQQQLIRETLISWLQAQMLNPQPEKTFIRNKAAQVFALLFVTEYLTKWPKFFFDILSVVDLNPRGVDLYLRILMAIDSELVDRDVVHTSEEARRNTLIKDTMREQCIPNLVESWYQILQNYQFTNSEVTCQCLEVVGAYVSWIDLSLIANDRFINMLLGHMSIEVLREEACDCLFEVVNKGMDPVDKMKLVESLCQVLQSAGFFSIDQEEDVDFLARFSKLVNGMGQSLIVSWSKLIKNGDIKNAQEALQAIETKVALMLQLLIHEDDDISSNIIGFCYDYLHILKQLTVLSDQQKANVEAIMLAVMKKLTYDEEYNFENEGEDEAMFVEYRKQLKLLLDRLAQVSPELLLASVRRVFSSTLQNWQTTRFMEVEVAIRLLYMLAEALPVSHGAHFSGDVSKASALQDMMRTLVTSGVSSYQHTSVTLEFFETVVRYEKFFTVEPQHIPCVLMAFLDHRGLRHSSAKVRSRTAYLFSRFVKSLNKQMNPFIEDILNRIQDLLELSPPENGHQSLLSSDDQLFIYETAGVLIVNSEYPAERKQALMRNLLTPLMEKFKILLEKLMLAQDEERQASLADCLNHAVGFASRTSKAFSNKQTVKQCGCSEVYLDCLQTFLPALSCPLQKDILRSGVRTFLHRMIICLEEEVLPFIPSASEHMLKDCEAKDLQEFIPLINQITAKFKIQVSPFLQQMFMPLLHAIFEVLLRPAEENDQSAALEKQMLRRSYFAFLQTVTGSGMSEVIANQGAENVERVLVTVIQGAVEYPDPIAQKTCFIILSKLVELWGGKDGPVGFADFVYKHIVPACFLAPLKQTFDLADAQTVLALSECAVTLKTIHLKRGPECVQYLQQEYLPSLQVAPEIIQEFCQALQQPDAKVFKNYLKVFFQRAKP
# Chain of UniProt O00258 (O00258 whole entry, looked up): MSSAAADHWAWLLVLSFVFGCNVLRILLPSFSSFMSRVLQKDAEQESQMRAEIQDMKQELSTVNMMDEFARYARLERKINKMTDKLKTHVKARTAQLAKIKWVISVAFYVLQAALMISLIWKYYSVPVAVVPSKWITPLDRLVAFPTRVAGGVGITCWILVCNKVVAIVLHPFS
row,Target,log2 fold change
1,USP9X (UniProt Q93008),0.025
2,ZMYM1 (UniProt Q5SVZ6),0.02
3,ZNF598 isoform 3 (UniProt Q86UK7),-0.001
4,VAV1 (UniProt P15498),0.083
5,WDR7 (UniProt Q9Y4E6),0.063
6,VPS11 (UniProt Q9H270),0.033
7,ZNF318 (UniProt Q5VUA4),0.029
8,VAC14 (UniProt Q08AM6),-0.003
9,VPS41 (UniProt P49754),0.015
10,ZNHIT6 (UniProt Q9NWK9),-0.032
11,ZZEF1 (UniProt O43149),-0.002
12,VPS16 (UniProt Q9H269),-0.012
13,ZHX1 (UniProt Q9UKY1),-0.007
14,ZC3H13 (UniProt Q5T200),-0.003
15,VRK1 (UniProt Q99986),0.122
16,VPS54 (UniProt Q9P1Q0),-0.122
17,WDR45 isoform 2 (UniProt Q9Y484),0.13
18,XAB2 (UniProt Q9HCS7),-0.002
19,YTHDF3 (UniProt Q7Z739),-0.014
20,XPO6 (UniProt Q96QU8),0.006
21,WRB (UniProt O00258),-0.095
22,XPOT (UniProt O43592),0.006
23,VPS18 (UniProt Q9P253),0.038
24,WDR3 (UniProt Q9UNX4),0.021
